Targets with a hit are over-represented here; the source holds about 8,800 in all. About 0.5% of all pairs of compound and target were hits.
These targets were tested with Cn1cc(CNCC2CCN(c3ncc(C(=O)NO)cn3)CC2)c2ccccc21 [quisinostat] (assay: log2 fold change, soluble protein after heating vs DMSO (PISA); higher = thermal stabilisation; K562 lysate, 10 uM; active = over 0.2 and 3.5 SD of the protein, either way, in both replicates (recomputed)).
Method in brief: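 Soluble protein was defined as the supernatant remaining after 21,000xg for 90 min, following pooling of heated aliquots and adjustment to 0.5% NP-40 at 4°C. Before that, crude K562 extract at 1 mg/mL protein in PBS pH 7.4 with 1 mM MgCl2 was treated with 10 μM compound for 30 min and heated for 3 min across 48°C-58°C. Quantification used TMTpro 16plex LC-MS/MS with channel sums equalised, and values are log-two fold changes in thermal stability relative to solvent controls from duplicates.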

Chain of UniProt P19367 (P19367 whole entry, looked up): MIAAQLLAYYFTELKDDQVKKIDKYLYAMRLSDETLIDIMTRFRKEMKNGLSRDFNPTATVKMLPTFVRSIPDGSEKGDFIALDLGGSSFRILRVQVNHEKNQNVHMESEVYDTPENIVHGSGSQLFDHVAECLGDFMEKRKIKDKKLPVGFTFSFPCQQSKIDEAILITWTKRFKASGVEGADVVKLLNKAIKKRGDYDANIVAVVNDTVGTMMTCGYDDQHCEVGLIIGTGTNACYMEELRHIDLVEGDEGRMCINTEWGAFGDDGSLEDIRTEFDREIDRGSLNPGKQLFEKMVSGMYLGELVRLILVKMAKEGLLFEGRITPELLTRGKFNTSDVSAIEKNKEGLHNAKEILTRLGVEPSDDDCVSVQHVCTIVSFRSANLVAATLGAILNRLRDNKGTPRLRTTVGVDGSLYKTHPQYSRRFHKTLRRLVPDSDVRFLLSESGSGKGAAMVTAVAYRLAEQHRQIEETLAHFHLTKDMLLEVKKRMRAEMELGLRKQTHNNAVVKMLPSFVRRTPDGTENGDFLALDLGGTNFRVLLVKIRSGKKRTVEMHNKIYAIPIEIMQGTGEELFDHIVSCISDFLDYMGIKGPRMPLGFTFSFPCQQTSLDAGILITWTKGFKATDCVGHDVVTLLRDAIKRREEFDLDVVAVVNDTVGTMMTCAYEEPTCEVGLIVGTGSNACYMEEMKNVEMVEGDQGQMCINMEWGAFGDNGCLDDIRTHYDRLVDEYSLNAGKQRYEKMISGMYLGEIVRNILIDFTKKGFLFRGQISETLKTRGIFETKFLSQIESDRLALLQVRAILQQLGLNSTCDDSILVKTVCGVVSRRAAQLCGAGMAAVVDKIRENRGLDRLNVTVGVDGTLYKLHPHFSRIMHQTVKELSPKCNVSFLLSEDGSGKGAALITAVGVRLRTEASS
Chain of UniProt Q27J81 (Q27J81 whole entry, looked up): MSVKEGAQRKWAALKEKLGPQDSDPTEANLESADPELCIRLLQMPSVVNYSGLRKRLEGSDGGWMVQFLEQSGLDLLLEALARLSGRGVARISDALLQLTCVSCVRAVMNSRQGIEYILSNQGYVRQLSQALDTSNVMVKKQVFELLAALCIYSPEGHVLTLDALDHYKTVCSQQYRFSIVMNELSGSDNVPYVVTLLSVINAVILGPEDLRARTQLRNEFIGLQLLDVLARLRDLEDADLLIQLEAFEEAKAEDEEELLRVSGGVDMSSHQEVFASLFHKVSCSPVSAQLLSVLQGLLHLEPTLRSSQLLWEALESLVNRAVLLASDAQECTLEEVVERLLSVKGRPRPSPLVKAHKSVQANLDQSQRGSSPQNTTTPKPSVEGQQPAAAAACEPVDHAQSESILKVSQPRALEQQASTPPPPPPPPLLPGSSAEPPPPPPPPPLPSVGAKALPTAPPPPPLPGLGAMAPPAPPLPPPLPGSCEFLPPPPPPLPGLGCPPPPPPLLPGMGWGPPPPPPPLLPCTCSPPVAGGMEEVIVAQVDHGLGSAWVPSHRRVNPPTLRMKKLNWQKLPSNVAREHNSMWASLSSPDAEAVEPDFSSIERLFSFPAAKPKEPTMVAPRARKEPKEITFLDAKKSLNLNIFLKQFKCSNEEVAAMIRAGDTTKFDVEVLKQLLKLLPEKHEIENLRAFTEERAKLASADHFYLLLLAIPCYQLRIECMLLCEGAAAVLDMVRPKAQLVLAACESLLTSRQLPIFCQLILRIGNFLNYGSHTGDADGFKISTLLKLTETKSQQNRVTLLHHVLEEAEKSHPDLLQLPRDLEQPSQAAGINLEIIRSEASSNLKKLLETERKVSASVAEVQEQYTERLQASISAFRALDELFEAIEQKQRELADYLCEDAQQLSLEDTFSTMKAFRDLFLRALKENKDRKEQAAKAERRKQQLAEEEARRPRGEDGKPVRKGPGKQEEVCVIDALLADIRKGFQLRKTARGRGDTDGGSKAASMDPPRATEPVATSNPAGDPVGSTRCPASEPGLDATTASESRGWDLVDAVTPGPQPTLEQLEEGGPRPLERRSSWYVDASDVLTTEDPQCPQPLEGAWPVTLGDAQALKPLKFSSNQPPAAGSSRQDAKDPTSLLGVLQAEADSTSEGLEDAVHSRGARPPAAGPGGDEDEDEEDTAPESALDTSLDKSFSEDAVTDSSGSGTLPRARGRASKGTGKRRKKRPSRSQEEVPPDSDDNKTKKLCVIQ
Chain of UniProt Q99871 (Q99871 whole entry, looked up): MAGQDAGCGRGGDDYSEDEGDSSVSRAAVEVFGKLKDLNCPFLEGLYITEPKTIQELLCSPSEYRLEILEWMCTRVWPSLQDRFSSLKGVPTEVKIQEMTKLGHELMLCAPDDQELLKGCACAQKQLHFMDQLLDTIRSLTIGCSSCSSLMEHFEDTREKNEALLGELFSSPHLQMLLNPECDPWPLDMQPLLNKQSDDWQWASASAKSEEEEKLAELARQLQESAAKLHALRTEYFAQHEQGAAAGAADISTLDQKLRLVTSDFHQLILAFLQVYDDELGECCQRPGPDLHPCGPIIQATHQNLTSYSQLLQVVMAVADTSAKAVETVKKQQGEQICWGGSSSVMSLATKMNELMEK
Chain of UniProt Q7Z4H7 (Q7Z4H7 whole entry, looked up): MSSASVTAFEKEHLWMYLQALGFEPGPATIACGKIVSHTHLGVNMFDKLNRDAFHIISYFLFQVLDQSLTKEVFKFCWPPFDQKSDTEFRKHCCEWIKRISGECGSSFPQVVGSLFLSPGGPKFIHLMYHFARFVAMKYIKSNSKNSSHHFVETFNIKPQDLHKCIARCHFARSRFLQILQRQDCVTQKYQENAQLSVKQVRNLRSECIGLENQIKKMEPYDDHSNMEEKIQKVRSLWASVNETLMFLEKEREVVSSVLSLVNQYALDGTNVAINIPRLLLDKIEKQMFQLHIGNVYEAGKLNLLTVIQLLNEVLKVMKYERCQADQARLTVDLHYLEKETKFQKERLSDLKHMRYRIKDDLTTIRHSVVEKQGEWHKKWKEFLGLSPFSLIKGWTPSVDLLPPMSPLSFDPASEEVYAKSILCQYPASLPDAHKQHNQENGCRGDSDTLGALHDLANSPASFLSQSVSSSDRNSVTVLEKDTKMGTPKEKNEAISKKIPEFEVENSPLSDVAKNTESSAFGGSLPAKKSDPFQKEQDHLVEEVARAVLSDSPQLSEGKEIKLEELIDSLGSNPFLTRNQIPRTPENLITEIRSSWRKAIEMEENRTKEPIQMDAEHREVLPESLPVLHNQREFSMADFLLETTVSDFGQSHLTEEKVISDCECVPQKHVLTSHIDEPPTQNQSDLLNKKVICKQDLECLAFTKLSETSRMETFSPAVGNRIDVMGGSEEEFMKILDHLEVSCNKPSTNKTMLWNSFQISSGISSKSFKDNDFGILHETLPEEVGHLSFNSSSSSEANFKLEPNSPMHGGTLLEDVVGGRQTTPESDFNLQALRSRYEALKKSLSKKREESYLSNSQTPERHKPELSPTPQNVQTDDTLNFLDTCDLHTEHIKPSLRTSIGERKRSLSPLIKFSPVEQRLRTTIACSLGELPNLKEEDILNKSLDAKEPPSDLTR
Chain of UniProt P52655 (P52655 whole entry, looked up): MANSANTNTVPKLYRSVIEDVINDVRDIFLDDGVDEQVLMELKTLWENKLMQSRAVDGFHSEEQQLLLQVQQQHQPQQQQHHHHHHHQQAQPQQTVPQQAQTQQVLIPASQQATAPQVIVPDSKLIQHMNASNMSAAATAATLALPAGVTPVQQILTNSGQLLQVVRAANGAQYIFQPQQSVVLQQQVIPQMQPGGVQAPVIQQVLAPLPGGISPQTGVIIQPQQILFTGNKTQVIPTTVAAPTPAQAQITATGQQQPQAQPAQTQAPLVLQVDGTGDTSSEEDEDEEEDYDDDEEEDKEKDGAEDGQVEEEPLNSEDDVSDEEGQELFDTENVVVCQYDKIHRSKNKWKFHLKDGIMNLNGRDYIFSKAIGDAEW
Chain of UniProt Q68E01 (Q68E01 whole entry, looked up): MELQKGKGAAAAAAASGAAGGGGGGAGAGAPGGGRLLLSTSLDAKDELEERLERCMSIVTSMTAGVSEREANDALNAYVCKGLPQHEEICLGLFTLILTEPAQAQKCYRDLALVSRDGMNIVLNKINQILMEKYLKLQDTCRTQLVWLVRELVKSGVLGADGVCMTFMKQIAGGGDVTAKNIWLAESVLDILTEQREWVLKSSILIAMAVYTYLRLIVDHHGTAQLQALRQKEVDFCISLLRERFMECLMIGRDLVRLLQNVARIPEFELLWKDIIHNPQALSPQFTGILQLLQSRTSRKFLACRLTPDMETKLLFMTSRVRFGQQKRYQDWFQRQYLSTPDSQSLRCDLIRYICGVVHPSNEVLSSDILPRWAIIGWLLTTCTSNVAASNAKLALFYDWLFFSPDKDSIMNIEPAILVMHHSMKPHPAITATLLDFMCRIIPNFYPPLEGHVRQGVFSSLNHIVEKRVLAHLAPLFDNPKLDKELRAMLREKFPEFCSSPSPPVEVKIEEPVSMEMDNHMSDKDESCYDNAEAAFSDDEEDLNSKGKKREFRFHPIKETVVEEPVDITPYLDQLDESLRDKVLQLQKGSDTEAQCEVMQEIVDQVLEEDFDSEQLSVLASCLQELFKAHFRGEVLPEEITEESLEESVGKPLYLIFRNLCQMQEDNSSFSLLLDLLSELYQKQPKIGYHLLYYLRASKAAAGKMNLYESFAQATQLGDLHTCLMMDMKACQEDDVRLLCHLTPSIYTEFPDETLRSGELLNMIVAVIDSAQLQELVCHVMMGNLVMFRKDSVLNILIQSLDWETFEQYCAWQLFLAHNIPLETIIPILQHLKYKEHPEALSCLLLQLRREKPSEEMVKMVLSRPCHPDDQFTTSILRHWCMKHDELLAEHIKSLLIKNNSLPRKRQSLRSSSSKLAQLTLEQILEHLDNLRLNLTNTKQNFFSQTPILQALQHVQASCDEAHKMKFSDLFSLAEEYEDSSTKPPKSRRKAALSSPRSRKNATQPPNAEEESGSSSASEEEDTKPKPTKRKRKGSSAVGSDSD

log2 fold change, inactive:
GTPBP2 (UniProt Q9BX10) -0.136
GMDS (UniProt O60547) -0.041
HSPA8 (UniProt E9PK54) -0.093
ILK (UniProt Q13418) -0.076
HNRNPUL2 (UniProt Q1KMD3) -0.046
KDM1A (UniProt O60341) -0.045
INF2 (UniProt Q27J81) -0.051
ITPKA (UniProt P23677) -0.026
INTS3 (UniProt Q68E01) -0.038
KBTBD4 isoform 2 (UniProt Q9NVX7) -0.038
HNRNPL (UniProt P14866) -0.07
HK1 isoform 2 (UniProt P19367) -0.013
HAUS8 (UniProt Q9BT25) -0.085
IMMT (UniProt Q16891) 0.041
HIST2H2AA3 (UniProt Q6FI13) 0.064
HAUS6 (UniProt Q7Z4H7) -0.066
ISY1 isoform 1 (UniProt Q9ULR0) -0.036
HLCS (UniProt P50747) -0.022
HSD17B12 (UniProt Q53GQ0) 0.073
HAUS7 isoform 2 (UniProt Q99871) -0.037
GTF2A1 (UniProt P52655) -0.039
IL18R1 (UniProt Q13478) 0.067
